Screens deposited in PubChem by National Center for Advancing Translational Sciences (NCATS).
The list is not random: actives were taken first. Their share in the collection is about 19%.
HT1080 IDH1KD tx: toxicity to HT-1080 IDH1 knockdown cells (counter line). HT-1080 IDH1 knockdown viability, ATP luminescence, 48 h. Potency, µM (top dose mostly 46.1 µM), for the others: at the highest dose activity, negative = toxicity, actives largely listed as cytotoxic. 360,000 tested, 2% active;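 note: potency is the fitted concentration of half-maximal effect; 0% = DMSO wells and -100% = cell-free medium wells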
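Luminescent ATP read-out (CellTiter-Glo, 10 min at room temperature) after 48 h compound exposure at 37 °C gave viability of IDH1-knockdown HT-1080 cells. Activity was normalised to DMSO and cell-free wells, then fitted as concentration-response curves.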
HT1080NT lethal: kills 2HG-producing HT-1080-NT fibrosarcoma cells; HT-1080-NT fibrosarcoma viability, CellTiter-Glo ATP luminescence, 48 h; Potency, µM (doses to about 46.1 µM), for inactives: at the highest dose activity, negative = less viability, hits mostly cytotoxic; 360,000 tested, 1.6% active;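 note: NT is the 2HG producing partner of a matched IDH1 knockdown line; potency is the fitted concentration of half-maximal effect; 0% = DMSO-treated cells and -100% = media-only wells without cells; nearly all actives have a fitted effect of over 55% in size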
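HT-1080-NT; 750 cells/well; 5% FBS RPMI; 48 h compound, 37 degrees C; CellTiter-Glo luminescence; curve fitting and curve-class assignment.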
TDP1 cell noCPT: qHTS for Inhibitors of human tyrosyl-DNA phosphodiesterase 1 (TDP1): qHTS in cells in absence of CPT; DT40 Tdp1-/- hTDP1 cells, no CPT, ATP luminescence, 48 h; Potency, µM (top dose mostly 46.2 µM), inactives show at the top dose activity change, negative = growth inhibition, actives largely listed as inhibitors; 420,000 tested, 15% active; AID 686978, 2013; note: potency is the fitted concentration of half-maximal effect; nearly all actives have a fitted effect of over 55% in size
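Seeded 400 DT40-hTDP1 cells/well (vehicle DMSO, no 20 nM CPT); pinned compounds; ≥48 hr at 37 °C; CellTiter-Glo luminescence as viability measure.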
DT40 TDP1 CPT: DT40-hTDP1 cell growth loss with CPT; AID 686979; Potency, µM (doses to about 46.2 µM), inactives show top-dose activity change, negative = growth inhibition, most hits filed as inhibitors; chicken DT40 Tdp1-/-;hTDP1 cells + 20 nM CPT, ATP luminescence, 48 h; 420,000 tested, 12% active; note: potency is the fitted concentration of half-maximal effect; nearly all actives have a fitted effect of over 55% in size
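Chicken DT40 Tdp1-/- cells complemented with human TDP1, 400 cells/well, exposed to compounds plus 20 nM camptothecin for at least 48 h at 37 C; viability read as ATP content by CellTiter-Glo luminescence.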
IL1B secr inh: blocks inflammasome-driven IL-1 beta release. THP-1 LPS/ATP IL-1B secretion, AlphaLISA, 16 h; hits give low values. activity change, % at 57.5 µM. 360,000 tested, 4.7% active. AID 743279; in the data active = activity change below about -50%; inconclusive = mostly about -30% to -49%
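Secreted IL-1B measured by AlphaLISA bead assay after 16 h compound exposure of THP-1 cells; compounds (final up to 57.5 uM) added 1 h before LPS (250 ng/mL) and ATP (1.25 mM) stimulation; lower signal means less secretion.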
* = called active by the depositor. Unless noted, calls come from the whole dose curve; as a rule, active = well fitted curve in the direction sought with a large enough effect; inconclusive = small, poorly fitted or top-dose-only effect, or another doubt; inactive = no such curve, though single readings can be large; an effect the other way counts as inactive or inconclusive. Unless noted, % is set by controls: 0 for no effect and ±100 for the full control effect.

How did c1cncc(-c2csc(-c3cccnc3)n2)c1 do in these assays?
HT1080 IDH1KD tx: 2.8%; HT1080NT lethal: 16.8%; TDP1 cell noCPT: -14.6%; DT40 TDP1 CPT: -13.7%; IL1B secr inh: -25.4

What do the screens show for `O=C1c2ccc(Cl)cc2S(=O)(=O)c2cccc(C(=O)N3CCC(Cc4ccccc4)CC3)c21`?
HT1080 IDH1KD tx: inconclusive; HT1080NT lethal: inconclusive; TDP1 cell noCPT: 23.1µM*; DT40 TDP1 CPT: inconclusive; IL1B secr inh: -99.2*

What do the screens show for `CCC(C)NC(=S)Nc1ccc2nc(N3CCOCC3)cc(C)c2c1` (centres undefined)?
HT1080 IDH1KD tx: 3.6%; HT1080NT lethal: -3.4%; TDP1 cell noCPT: inconclusive; DT40 TDP1 CPT: inconclusive; IL1B secr inh: -1.8

How did Cc1nnnn1/C(=C\c1ccccc1)C(=O)OCC(=O)Nc1cccc(S(=O)(=O)N(C)C)c1 do in these assays?
HT1080 IDH1KD tx: inconclusive; HT1080NT lethal: inconclusive; TDP1 cell noCPT: 7.31µM*; DT40 TDP1 CPT: 10.3µM*; IL1B secr inh: 0.0

Results for CN(C)CCCNc1nc2cc(-c3cnn(Cc4ccccc4)c3)sc2c(=O)n1C ?
HT1080 IDH1KD tx: 23.1µM*; HT1080NT lethal: 9.2µM*; TDP1 cell noCPT: inconclusive; DT40 TDP1 CPT: inconclusive; IL1B secr inh: -2.6

How did CCOc1cc(CNC(=O)c2ccc(Cn3c(=O)c4cccn4c4cccnc43)cc2)ccc1OC do in these assays?
TDP1 cell noCPT: inconclusive; DT40 TDP1 CPT: -27.9%

How did CC(C)(C)c1cc2ncnc(N3CCCCC3)c2s1 do in these assays?
HT1080 IDH1KD tx: -6.3%; HT1080NT lethal: -13.2%; TDP1 cell noCPT: 29.1µM*; DT40 TDP1 CPT: 13µM*; IL1B secr inh: -4.9

Results for CC1CCN(C(=O)C2CCN(S(=O)(=O)c3cc(Cl)ccc3Cl)CC2)CC1 ?
HT1080 IDH1KD tx: -0.9%; HT1080NT lethal: 3.1%; TDP1 cell noCPT: 20.6µM*; DT40 TDP1 CPT: inconclusive; IL1B secr inh: -66.1*

How did O=[N+]([O-])c1cc([N+](=O)[O-])c(Oc2cccc(Cl)c2Cl)cc1NN1CCCCC1 do in these assays?
HT1080 IDH1KD tx: 11.4%; HT1080NT lethal: 8.8%; TDP1 cell noCPT: inconclusive; DT40 TDP1 CPT: 23.1µM*; IL1B secr inh: 19.0

Results for S=c1[nH]c(-c2ccccc2)cn1/N=C/c1cccs1 ?
HT1080 IDH1KD tx: -2.5%; HT1080NT lethal: 7.1%; TDP1 cell noCPT: 8.2µM*; DT40 TDP1 CPT: -97.2%; IL1B secr inh: 30.7

Results for CCN1C(=O)N(S(=O)(=O)C(F)(F)F)[C@@H](c2ccccc2)C(C(=O)OC)=C1C ?
HT1080 IDH1KD tx: 0.5%; HT1080NT lethal: -1.3%; TDP1 cell noCPT: -24.2%; DT40 TDP1 CPT: -18.3%; IL1B secr inh: 31.4

What do the screens show for `O=C(COC(=O)Cc1ccc(Br)cc1)Nc1ccc(Cl)cn1`?
HT1080 IDH1KD tx: 6.7%; HT1080NT lethal: 5.3%; TDP1 cell noCPT: -3.0%; DT40 TDP1 CPT: -0.3%; IL1B secr inh: 8.1

Results for CCC(N)(C(=O)O)c1ccc(C(=O)O)cc1 (centres undefined) ?
TDP1 cell noCPT: -20.4%; DT40 TDP1 CPT: inconclusive

Results for CC1CCCCN1S(=O)(=O)c1cc2c3c(c1)CC(=O)N3CCC2 (centres undefined) ?
TDP1 cell noCPT: inconclusive; DT40 TDP1 CPT: -18.0%

What do the screens show for `COc1ccccc1-c1noc(CCCC(=O)Nc2cccc(C(F)(F)F)c2)n1`?
TDP1 cell noCPT: 18.4µM*; DT40 TDP1 CPT: inconclusive

What do the screens show for `Cc1cccc(NC(=O)N2CCN(Cc3ccccc3)CC2)c1`?
HT1080 IDH1KD tx: -1.1%; HT1080NT lethal: 7.6%; TDP1 cell noCPT: 8.7%; DT40 TDP1 CPT: 3.6%; IL1B secr inh: -0.1

What do the screens show for `COc1cc(/C=N/NC(=O)c2ccc(C)nc2)cc([N+](=O)[O-])c1O`?
HT1080 IDH1KD tx: 16.5%; HT1080NT lethal: 13.0%; TDP1 cell noCPT: -12.1%; DT40 TDP1 CPT: 19.9%; IL1B secr inh: -8.8
